Tg IFNy HTS – T. gondii growth inhibition under IFN-gamma; 3.8% of 69,000 active; activity change, negative = inhibition, % (test concentration not listed); Toxoplasma gondii growth in IFN-gamma-treated host cells; active compounds read low; in the data active means activity change below about -70%, passing the limit was not always enough;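 further: host cells are HeLa cells infected with Toxoplasma gondii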
* = called active by the depositor. This is one part of a sample in which hits are shown more often than they occur.

SMILES	Tg IFNy HTS
COCCn1ccnc1C1CC(=O)Nc2cc(O)c(C)cc21 (stereo not given)	-1
CCOCCCNC(=O)c1nc(Nc2ccc(F)cc2)c2ccccc2n1	9
COc1ccc(C(=O)NN2C(=O)C3C4C=CC(C4)C3C2=O)cc1OC (stereo not given)	10
O=C(OCc1ccc(C(F)(F)F)cc1)c1cc(Cl)cc(Cl)c1	-22
O=C(c1cccnc1)N1CCCC(c2nc(N3CCOCC3)ncc2-c2cccnc2)C1 (stereo not given)	1
COCC(=O)O[C@]1(CCN(C)CCCc2nc3ccccc3[nH]2)CCc2cc(F)ccc2[C@@H]1C(C)C	-72*
COc1ccc2c(c1)C(C)=CC(C)(C)N2S(=O)(=O)c1ccc(Cl)cc1	-93*
CSc1nn(-c2c(Cl)cc(C(F)(F)F)cc2Cl)c(N)c1C#N	-101*
COc1cccc(-c2nnn(CC(=O)NC3CCOc4ccccc43)n2)c1 (stereo not given)	19
CC(=O)c1ccc(N2CCC(C)CC2)c(F)c1	-8
Cc1cc(C)n(C2CCN(c3nc(N(C)C)nc(C)c3C)C2)n1 (stereo not given)	-10
COCCCN(C(C)c1ccccn1)S(=O)(=O)c1ccc2[nH]c(=O)ccc2c1 (stereo not given)	76
CCOc1cccc(CC(=O)N2CCc3c([nH]c4ccccc34)C2c2cccnc2)c1OCC (stereo not given)	11
CC(C)c1ccc(NC(=O)CSc2nccc(-c3csc(-c4ccccc4)n3)n2)cc1	-22
COc1ccc(CN(Cc2ccccc2)Cc2nnnn2CCc2ccccc2)cc1	-68
COc1ncc(-c2c(-c3ccccc3)ncn2CCNc2cccnc2)cn1	-30
CCOc1ccc2nc(SCC)[nH]c2c1	54
COc1ccc2c(c1)NC1(CCN(C(=O)Cc3ccc(C)cc3)CC1)c1cccn1-2	12
N#Cc1ccc(N2CC3(CCN(C(=O)c4cnccn4)C3)CC2=O)cc1 (stereo not given)	115
O=c1[nH]nc2c(-c3ccccc3)c(-c3ccccc3)c(-c3ccccc3)nn12	-106*
CCCS(=O)(=O)N1CCC2(CC1)CN(c1cnn(C)c1)C(=O)CO2	-10
CN1CCN(c2cc(-c3cccnc3)nc3ccccc23)CC1	-16
O=C1CC2(CCN(c3ccncn3)C2)CN1c1ccc(F)c(F)c1 (stereo not given)	190
O=C(CCn1cnnn1)N1CCN(C(=O)c2cccc(F)c2)CC1	48
CC(=O)N1CCC(C(=O)NCc2ccccc2)(N(Cc2ccccc2C)C(=O)c2ccc(C)cc2)CC1	36
SMILES	Tg IFNy HTS
CN(Cc1cccc2ncccc12)C(=O)c1cccc(C2CCNC2)c1 (stereo not given)	4
CCCCCCCCCCCC[C@H](C(=O)O)[C@@H](C)C(=O)O	11
N#Cc1c(N)nc(SCc2csc(-c3ccc(Cl)cc3)n2)c(C#N)c1-c1ccc(OCCO)cc1	-50
Cn1nc(CN2CCCCC2)c2c1CN(C(=O)Nc1ccc(F)cc1)C2	3
Cc1cc(C(=O)NCCc2c[nH]c3ccccc23)c2c(=O)n(C)c(=O)n(C)c2n1	37
Cc1cc(-c2cnc(N3CCn4cnnc4C3)nc2-c2ccncc2)on1	4
CC(=O)N1CCCC2(CN(Cc3ccc(C)o3)CCO2)C1 (stereo not given)	5
CN(Cc1cc(C(C)(C)C)n[nH]1)C(=O)c1cccc(-n2cccn2)c1	29
CCCCCC(=O)c1sc(Cl)c(Cl)c1Cl	-42
Cc1onc(-c2c(Cl)cccc2Cl)c1C(=O)NC(=S)Nc1ccccc1	-73*
CN(C)S(=O)(=O)c1ccc2c(c1)cc(C(=O)NCc1ccccc1)n2Cc1ccncc1	-13
CCc1nc(OCC(=O)NCc2ccc3c(c2)OCO3)c2ccccc2n1	10
O=C1N(Cc2ccccc2)C(=O)C2(CCN(CC3CC=CCC3)CC2)N1CCc1ccccc1 (stereo not given)	-33
CO[C@H]1CN(C)C(=O)c2cc(NC(=O)c3cnccn3)ccc2OC[C@H](C)NC[C@@H]1C	173
CCN1c2ccccc2-n2cccc2C12CCN(C(=O)Nc1ccccc1C)CC2	-82*
Cc1cc(C)cc(NC(=O)C(=O)NCCc2csc(-c3cccc(F)c3)n2)c1	-92*
CCN1c2ccccc2-n2cccc2C12CCN(C(=O)Nc1cccc(Cl)c1C)CC2	-39
CCS(=O)(=O)N1CCC2(CC1)OC(=O)C(C)=C2C(=O)Nc1cc(Cl)ccc1C	48
Cc1cc(C)cc(NC(=O)CC(=O)NCc2ccccc2)c1	-86*
CC1=C(C(=O)NCCCN2CC(C)CC(C)C2)C2(CCCCC2)OC1=O (stereo not given)	-80*
CCOCC(=O)N1CCC2(CCC(=O)N2CCN2CCCC2)CC1	-89*
CN1CCN(C(=O)c2ccccc2-c2ncc[nH]2)CC1C(=O)O (stereo not given)	2
COCC12CCCOC1CCN(C(=O)C1=CCCC1)C2 (stereo not given)	-81*
COC(=O)C1=C(C)NC(C)=C(C(=O)O[C@H]2CCN(Cc3ccccc3)C2)[C@H]1c1cccc([N+](=O)[O-])c1	-2
C/C=C/c1ccc2c(c1)O[C@@H](CN(C)C(=O)Nc1ccc(OC)cc1)[C@@H](C)CN([C@@H](C)CO)S2(=O)=O	100
SMILES	Tg IFNy HTS
COc1ccc(-c2ccc(NC(=O)c3cccnc3)c(C)c2)c(OC)c1OC	-23
CCC(C)N(Cc1ccsc1)Cc1nc[nH]c1C (stereo not given)	-5
Cc1nc(-c2cccc(F)c2)sc1CCNC(=O)C(=O)Nc1cccc(F)c1	-1
Cc1oc(C2CCN(C(=O)c3cccnc3Cl)CC2)nc1C(=O)N1CCOCC1	-26
CC(C)=CCc1c2c(c3occ(-c4ccc(O)c(O)c4)c(=O)c3c1O)C=CC(C)(C)O2	-25
Fc1cccc(CNc2nc(-c3nnc(-c4ccccc4)o3)nc3ccccc23)c1	123
CCOC(=O)c1nc(N(Cc2cccs2)C2CCCC2)c2ccccc2n1	-76*
CCOc1ccc(NC(=O)N2CCC3(CC2)c2cccn2-c2ccc(C)cc2N3CC)cc1	156
Cc1ccc(C(=O)N2CCO[C@]3(CCC[C@H]3COc3cccnc3)C2)o1	14
Cc1ccc2c(c1)cc(S(=O)(=O)c1ccccc1)c(=O)n2CC(=O)NC1CCCC1	-20
CC(C)C(C)n1nccc1NC(=O)c1cccc(-n2cnnc2)n1 (stereo not given)	-44
COc1cccc(NC(=O)c2ccc3c(c2)[nH]c(=O)n3C2CCCCC2)c1	-83*
COc1ncccc1-c1[nH]cnc1-c1ccccc1	-15
CCCCCN1CC2CN(C(=O)c3cscn3)CC2C1 (stereo not given)	-7
CC(=O)N1CCC(C(=O)NCc2ccccc2)(N(CCC(C)C)C(=O)c2ccc(Br)cc2)CC1	-16
O=S(=O)(c1cccc(F)c1)N1CCn2nnc(COCC3CC3)c2C1	-40
CC1Cc2cc(-c3nccn3CCN3CCNC3=O)ccc2O1 (stereo not given)	4
COc1cc(C(=O)N2CCc3c([nH]c4ccccc34)C2c2ccc(SC)cc2)cc(OC)c1OC (stereo not given)	-60
CN1CCN(CCC2CCCCN2)CC1 (stereo not given)	17
COc1ccc(-c2c(C)nn3c(C4CCN(Cc5ccccc5)C4)ccnc23)cc1OC (stereo not given)	-10
CCCn1nnnc1SCC(=O)NCc1ccc(OC)cc1	4
Cc1ccoc1C(=O)NCCNc1cccnc1	3

Screening results as filed in PubChem BioAssay.
